# From PubChem BioAssay (NCI)
# The panel holds about 83,000 compounds, 20% with a hit somewhere; the sample as a whole holds those more often.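 Note: values are percent growth. 100 is the growth of untreated cells, values between 100 and 0 indicate rising inhibition; between -100 and 0 indicates cell death.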 Unmarked numbers belong to inactive results. The source made the active and inactive calls. The calls were made as follows: active = growth percent below 10; inactive = the rest.
# Legend:
# Experiment in all cases: NCI-60 one-dose screen, 48 h (100 = growth as untreated, 0 = no growth, -100 = all killed)
# Conditions in all cases: 10 µM unless noted
# HCT-15 colon = tested on: HCT-15 colon
# HT29 colon = tested on: HT29 colon
# SNB-75 CNS = tested on: SNB-75 CNS
# SNB-19 CNS = tested on: SNB-19 CNS
# U251 CNS = tested on: U251 CNS
# PC-3 prostate = tested on: PC-3 prostate
# SK-MEL-5 melanoma = tested on: SK-MEL-5 melanoma
# UACC-62 melanoma = tested on: UACC-62 melanoma
# LOX IMVI melanoma = tested on: LOX IMVI melanoma
# SK-MEL-28 melanoma = tested on: SK-MEL-28 melanoma
SMILES,growth (HCT-15 colon),growth (HT29 colon),growth (SNB-75 CNS),growth (SNB-19 CNS),growth (U251 CNS),growth (PC-3 prostate),growth (SK-MEL-5 melanoma),growth (UACC-62 melanoma),growth (LOX IMVI melanoma),growth (SK-MEL-28 melanoma)
CNC(=O)Nc1ccc(Nc2cc(-c3ccc(-n4cccn4)cc3)[nH]n2)c(C)c1,103%,120%,123%,97.6%,106%,107%,97.7%,114%,129%,114%
O=C(/C=C/C=C/c1csc(Br)n1)NO,94.5%,94.5%,75.6%,94.4%,98.6%,84.8%,96%,84.8%,-31.7% (active),102%
COc1cc(C(C)=C(c2ccc(OCCN(C)C)cc2)c2ccc(OCCN(C)C)cc2)ccc1F,101%,108%,100%,98.2%,106%,110%,96.6%,97.8%,95.3%,109%
COc1cccc2c1[C@H](OC)[C@]13O[C@@]1(C2=O)[C@H](O)[C@H](C)[C@@](O)(C(=O)[C@@H]1O[C@H]1C)[C@@H]3O,-14.8% (active),-28.9% (active),-61.7% (active),1.38% (active),-13.3% (active),-19.4% (active),-97.7% (active),-45.5% (active),-62% (active),-10.4% (active)
CCOC(=O)c1c(NC(=O)c2cccc(C(F)(F)F)c2)sc2c1CCC(=O)C2,18.9%,65.4%,31.6%,21.4%,3.77% (active),3.56% (active),38%,30.9%,9.07% (active),89.2%
COc1ccc(NC2=C(Br)C(=O)C(C)=C(C)C2=O)cc1OC,97.9%,111%,77.1%,84.9%,84%,69.7%,69.7%,88%,73.7%,112%
CN1CCN(CCNc2nc(-c3cccc(NS(=O)(=O)c4cccc5c(N(C)C)cccc45)c3)cs2)CC1,18.5%,71.6%,73.8%,75.5%,65.9%,65.5%,12.2%,65.7%,38.1%,40.2%
NC1CC2(CCN(c3cnc(C(=O)Nc4cc(F)cc5cccnc45)cn3)CC2)C1,3.7% (active),5.06% (active),74.2%,83.1%,57.1%,76.6%,95.3%,95.4%,-17% (active),93.3%
Cc1ccc(NC(=O)/C=C/c2ccc(OCCCOc3ccc4c(C)cc(=O)oc4c3)cc2)cc1,85.5%,71.3%,-6.2% (active),38.2%,71.6%,74.5%,76.9%,93%,68.8%,59.9%
CN1CCN(Cc2ccc(NC(=O)c3cncc(C#Cc4cnc(N)nc4)c3)cc2C(F)(F)F)CC1,17.2%,14.3%,41.5%,57.4%,30.3%,35.1%,38%,-0.0134% (active),4.32% (active),2.04% (active)
CC(C)NC(=O)c1cc(-c2ccc(NC(=O)Nc3ccc(F)c(C(F)(F)F)c3)cc2)nc2cccnc12,89.7%,91%,80%,93.6%,87.8%,84.2%,93.2%,97%,88.8%,100%
COC(=O)c1cccc(NC2=CC(=O)C(C)=C(C)C2=O)c1,93.8%,110%,93.4%,96.2%,94.7%,79.7%,96.3%,96.2%,61%,111%
CCOC(=O)c1ccc(NC2=CC(=O)C(C)=C(C)C2=O)cc1,88.5%,110%,78.7%,71.9%,81.6%,49%,91.6%,74.1%,46%,109%
Cc1nc(/N=C(N)/N=C(\N)c2cccc(Br)c2)sc1C,25.1%,17.8%,62.9%,42.9%,47%,59.8%,69.8%,28.1%,43.5%,72.8%
CCc1cc(OC(=O)N2CCN(CCC(C)(COC(C)(C)C)COC(C)(C)C)CC2)ccc1Nc1cc(-c2ccc(-n3cccn3)cc2)[nH]n1,65.9%,47.3%,48.7%,86.2%,74.9%,53.9%,90.8%,85.8%,104%,96.6%
O=C(COc1ccc(/C=C2\C(=O)Nc3cc(Cl)ccc32)cc1)Nc1ccc(Cl)cc1,42.5%,74.6%,78.9%,82.1%,85.2%,54.5%,72.8%,24.6%,44.8%,78.7%
Cc1[nH]c(C(=O)Nc2ccccc2OCc2cccc(C(=O)NC3CCCNC3)c2)c(Cl)c1Cl (stereo not given),-84.2% (active),-58.9% (active),84.1%,-80.4% (active),-57.6% (active),-82.2% (active),-22.9% (active),-84.4% (active),-89.8% (active),-84.9% (active)
Cc1ccc2c(n1)C(=O)C(Cl)=C(Nc1ccc(C)c(C)c1)C2=O,23.6%,103%,87.6%,56.2%,71.8%,45.3%,6.91% (active),49.3%,0.982% (active),58.3%
CC(C)(C)Nc1nc2c(OCCc3ccccc3)cccn2c1-c1ccc([N+](=O)[O-])cc1,15.8%,52.3%,88.1%,78.4%,62.6%,49.1%,74.8%,57.5%,54.7%,76.2%
CC(Nc1c(C#N)cnc2ccc(-c3cncc(O)c3)cc12)c1ccccc1 (stereo not given),4.88% (active),46.8%,10.5%,-6.67% (active),6.74% (active),9.41% (active),-89.4% (active),-51.2% (active),1.56% (active),3.08% (active)
CCCCN1C(=O)/C(=c2\sc3n(c2=O)C2C(NN=3)N(CC)C(=O)N2CC)c2cccc(C)c21 (stereo not given),14.9%,16.5%,14.1%,39.4%,39.1%,34.4%,29.6%,38.7%,42.4%,68.2%
CC(C)(C)c1cc(NC(=O)Nc2ccc(-c3cn4c5c(sc4n3)CCc3c[nH]cc3-5)cc2)no1,5% (active),-66% (active),-12.9% (active),21.7%,-14.6% (active),21.9%,19.1%,49.9%,-22.5% (active),23.1%
COc1cc2c3c(cc4c5c(ccc4c3c1OC)OCO5)N(CCN(C)C)C2=O,-6.74% (active),-9.31% (active),-75.5% (active),1.56% (active),-2.59% (active),6.59% (active),-90.1% (active),-64% (active),-82.6% (active),-86.6% (active)
O=C(CCCCCCN1CC(=O)N2[C@@H](C3CC3)c3[nH]c4ccccc4c3C[C@H]2C1=O)NO,92.9%,78.3%,58.7%,68.4%,53.1%,74.7%,44.1%,31.8%,33.2%,32.3%
COc1ccc(/C=N/NC(=O)CSc2nc(-c3cnccn3)cc(-c3cccs3)c2C#N)cc1OC,89.1%,60.9%,81.9%,78.1%,21%,80.8%,34.8%,19.8%,59.9%,98.2%
O=C(CSc1nnc(-c2ccc(Cl)cc2)n1-c1ccccc1)Nc1cccc(F)c1,67.8%,48.1%,-14.1% (active),48.3%,14.1%,62.1%,87.9%,93.5%,0.1% (active),78%
